Data reported in PubChem BioAssay (NCATS).
Values joined by “and” are separate entries in the source; they are usually repeats but may differ in a detail not shown here. Equal values may be shown once. Inconclusive results are not listed. Active and inactive are the calls of the source. Unless noted, calls come from the whole dose curve; as a rule, active = well fitted curve in the direction sought with a large enough effect; inconclusive = small, poorly fitted or top-dose-only effect, or another doubt; inactive = no such curve, though single readings can be large; an effect the other way counts as inactive or inconclusive.

Key:
[1] = Primary qHTS for small molecule stabilizers of the endoplasmic reticulum resident proteome: Secreted ER Calcium Modulated Protein (SERCaMP) assay (AID 1508630); settings: SH-SY5Y GLuc-SERCaMP (Gaussia luciferase released on ER calcium loss) secretion, thapsigargin, luminescence; series mostly up to 38.4 µM; note: % is set by controls: 0 for no effect and ±100 for the full control effect
How it was run: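 The SH-SY5Y reporter protocol was run at 3 concentrations up to 38.3 uM (primary) or 11 concentrations (follow-up): 16 h compound, 100 nM thapsigargin for 4 h, then extracellular luciferase luminescence.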

[2] = Primary qHTS for inhibitors of nuclear receptor binding SET domain protein 2 (NSD2) in an isogenic RCH-ACV NSD2 p.E1099K mutant (9B) (AID 1645876); settings: RCH-ACV NSD2 E1099K (9B) viability, CellTiter-Glo, 72 h; series mostly up to 44.9 µM; note: nearly all actives have a fitted effect of over 70% in size; note: potency is the fitted concentration of half-maximal effect
[3] = target: Cytochrome P450 2D6 (Homo sapiens) (UniProt P10635); assay: Cytochrome P450 family 2 subfamily D member 6 (CYP2D6) small molecule antagonists: luciferase biochemical (cell-free) qHTS assay (AID 1645840; active = well fitted curve in the direction sought with a large enough effect in the repeat runs; an effect the other way counts as inactive or inconclusive; note: nearly all actives have a fitted effect of over 55% in size; note: potency is the fitted concentration of half-maximal effect; for activity change, negative = inhibition: % is set by controls: 0 for no effect and ±100 for the full control effect); settings: P450-Glo CYP2D6 enzyme, luciferin luminescence, 1 h; series mostly up to 57.4 µM
Cytochrome P450 2D6 (Homo sapiens), sequence (P10635 whole entry, looked up): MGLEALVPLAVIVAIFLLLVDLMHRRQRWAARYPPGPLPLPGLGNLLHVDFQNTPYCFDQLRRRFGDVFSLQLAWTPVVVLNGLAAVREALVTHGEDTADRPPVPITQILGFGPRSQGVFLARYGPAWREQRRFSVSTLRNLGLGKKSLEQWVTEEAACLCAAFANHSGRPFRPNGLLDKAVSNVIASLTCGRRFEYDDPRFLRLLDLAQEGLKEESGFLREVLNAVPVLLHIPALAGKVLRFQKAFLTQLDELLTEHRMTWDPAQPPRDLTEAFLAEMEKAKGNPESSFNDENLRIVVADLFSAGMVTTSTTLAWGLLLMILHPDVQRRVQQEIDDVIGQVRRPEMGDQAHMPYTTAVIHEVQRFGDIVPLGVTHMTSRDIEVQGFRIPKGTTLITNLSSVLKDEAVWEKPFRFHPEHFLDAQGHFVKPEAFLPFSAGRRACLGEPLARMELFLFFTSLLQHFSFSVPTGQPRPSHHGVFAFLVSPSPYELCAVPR
How it was run: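 P450-Glo CYP2D6 system: proluciferin substrate converted by enzyme to luciferin, read by luminescence proportional to activity. Enzyme-substrate mix with compound 10 min at room temperature, then NADPH regeneration 1 h before detection reagent.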

[4] = Primary qHTS for inhibitors of nuclear receptor binding SET domain protein 2 (NSD2) in an RCH-ACV wild type WT cells (2C) (AID 1645877); settings: RCH-ACV (leukaemia line) NSD2 WT (2C) viability, CellTiter-Glo, 72 h; series mostly up to 44.9 µM; note: nearly all actives have a fitted effect of over 70% in size; note: potency is the fitted concentration of half-maximal effect
[5] = target: Rap guanine nucleotide exchange factor 3 (Homo sapiens) (UniProt O95398); assay: Confirmatory qHTS for antagonist of cAMP-regulated guanine nucleotide exchange factor 3 (EPAC1) (AID 1645880); settings: EPAC1 Rap1B-BODIPY-GDP exchange, fluorescence; note: potency is the fitted concentration of half-maximal effect; nearly all actives have a fitted effect of over 55% in size
Rap guanine nucleotide exchange factor 3 (Homo sapiens), sequence (O95398 whole entry, looked up): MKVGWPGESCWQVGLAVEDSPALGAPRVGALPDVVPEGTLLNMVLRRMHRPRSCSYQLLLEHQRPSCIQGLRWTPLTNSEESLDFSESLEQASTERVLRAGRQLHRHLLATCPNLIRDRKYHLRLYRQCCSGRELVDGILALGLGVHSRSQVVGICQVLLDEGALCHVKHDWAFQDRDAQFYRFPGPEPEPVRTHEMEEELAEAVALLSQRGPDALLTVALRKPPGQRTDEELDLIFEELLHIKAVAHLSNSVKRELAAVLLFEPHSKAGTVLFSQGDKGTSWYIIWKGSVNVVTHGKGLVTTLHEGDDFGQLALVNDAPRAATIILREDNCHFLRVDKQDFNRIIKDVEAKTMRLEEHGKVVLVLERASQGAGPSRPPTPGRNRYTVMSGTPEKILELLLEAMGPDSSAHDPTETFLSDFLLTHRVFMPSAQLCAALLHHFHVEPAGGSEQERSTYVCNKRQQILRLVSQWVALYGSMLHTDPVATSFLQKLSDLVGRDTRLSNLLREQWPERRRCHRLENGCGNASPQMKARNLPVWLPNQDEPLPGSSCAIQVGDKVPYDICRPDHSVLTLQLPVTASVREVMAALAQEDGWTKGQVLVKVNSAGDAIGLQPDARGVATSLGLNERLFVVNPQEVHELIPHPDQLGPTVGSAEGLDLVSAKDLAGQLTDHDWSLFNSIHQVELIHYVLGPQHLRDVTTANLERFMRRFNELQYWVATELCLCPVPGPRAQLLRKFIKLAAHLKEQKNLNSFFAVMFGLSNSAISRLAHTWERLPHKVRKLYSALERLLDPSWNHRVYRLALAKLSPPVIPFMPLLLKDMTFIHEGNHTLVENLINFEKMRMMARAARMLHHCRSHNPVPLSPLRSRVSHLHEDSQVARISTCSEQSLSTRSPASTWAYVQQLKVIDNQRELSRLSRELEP
How it was run: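 Released BODIPY-GDP fluoresces less than Rap1-bound BODIPY-GDP; the signal is followed at 480/540 nm at 5-min intervals over 30 min, after 5 min at room temperature. Reactions contain 100 nM EPAC1, 250 nM RAP1B-BODIPY-GDP and 50 uM GDP; results are normalized to ATA and DMSO.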

[6] = target: Rap guanine nucleotide exchange factor 3 (Homo sapiens) (UniProt O95398); assay: Confirmatory qHTS for agonist of cAMP-regulated guanine nucleotide exchange factor 3 (EPAC1) (AID 1645881); settings: EPAC1 Rap1B BODIPY-GDP exchange fluorescence, 100% = cAMP control response; series mostly up to 154 µM;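 note: EPAC1 catalysed release of BODIPY-GDP from Rap1B seen as fluorescence loss; nearly all actives have a fitted effect of over 75% in size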
[7] = target: Rap guanine nucleotide exchange factor 4 (Homo sapiens) (UniProt Q8WZA2); assay: Confirmatory qHTS for agonist of cAMP-regulated guanine nucleotide exchange factor 4 (EPAC2) (AID 1645884); settings: EPAC2 GEF activity, Rap1B-BODIPY-GDP fluorescence, percent relative to cAMP agonist control; series mostly up to 154 µM;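 note: nucleotide exchange releases bodipy-GDP from Rap1 and this lowers its fluorescence; % is set by controls: 0 for no effect and ±100 for the full control effect; nearly all actives have a fitted effect of over 65% in size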
Rap guanine nucleotide exchange factor 4 (Homo sapiens), sequence (Q8WZA2 whole entry, looked up): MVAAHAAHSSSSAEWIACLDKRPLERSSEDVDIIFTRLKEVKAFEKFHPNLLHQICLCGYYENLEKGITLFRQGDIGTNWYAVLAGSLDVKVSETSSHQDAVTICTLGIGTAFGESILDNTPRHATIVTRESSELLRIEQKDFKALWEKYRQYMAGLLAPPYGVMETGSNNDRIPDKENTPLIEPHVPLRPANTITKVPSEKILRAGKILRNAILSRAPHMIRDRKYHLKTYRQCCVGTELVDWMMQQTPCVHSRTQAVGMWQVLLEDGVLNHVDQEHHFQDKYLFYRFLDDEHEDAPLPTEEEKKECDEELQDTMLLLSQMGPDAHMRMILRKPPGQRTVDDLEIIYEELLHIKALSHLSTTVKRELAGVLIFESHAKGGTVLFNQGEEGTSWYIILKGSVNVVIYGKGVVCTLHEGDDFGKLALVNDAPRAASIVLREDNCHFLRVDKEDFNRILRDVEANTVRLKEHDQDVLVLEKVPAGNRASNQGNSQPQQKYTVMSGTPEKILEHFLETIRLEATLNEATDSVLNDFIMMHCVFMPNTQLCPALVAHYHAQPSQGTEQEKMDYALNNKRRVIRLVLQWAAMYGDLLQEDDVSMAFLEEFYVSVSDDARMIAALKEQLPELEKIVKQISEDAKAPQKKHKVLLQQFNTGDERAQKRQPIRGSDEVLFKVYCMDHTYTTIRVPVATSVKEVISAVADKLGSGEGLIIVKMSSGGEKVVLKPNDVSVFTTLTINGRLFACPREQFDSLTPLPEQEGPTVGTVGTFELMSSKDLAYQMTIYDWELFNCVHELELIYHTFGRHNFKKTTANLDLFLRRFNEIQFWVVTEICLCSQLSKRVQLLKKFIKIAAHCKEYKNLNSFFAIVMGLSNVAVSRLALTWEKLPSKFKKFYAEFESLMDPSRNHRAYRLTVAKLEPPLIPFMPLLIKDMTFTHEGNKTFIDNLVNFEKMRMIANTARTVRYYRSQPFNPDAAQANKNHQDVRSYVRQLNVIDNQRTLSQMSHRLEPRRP

[8] = target: Rap guanine nucleotide exchange factor 4 (Homo sapiens) (UniProt Q8WZA2); assay: Confirmatory qHTS for antagonist of cAMP-regulated guanine nucleotide exchange factor 4 (EPAC2) (AID 1645885); settings: EPAC2 Rap1B-BODIPY-GDP exchange fluorescence, biochemical; note: potency is the fitted concentration of half-maximal effect; nearly all actives have a fitted effect of over 25% in size
[9] = target: Rap guanine nucleotide exchange factor 3 (Homo sapiens) (UniProt O95398); assay: Counterscreen qHTS for antagonist of cAMP-regulated guanine nucleotide exchange factor 3 (EPAC1) (AID 1645888); settings: Rap1B-BODIPY-GDP nucleotide exchange, fluorescence; series mostly up to 154 µM; note: % of control where 0% means no effect
How it was run: (§1)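 Measured: fluorescence of BODIPY-GDP bound to Rap1B, which falls as exchange proceeds. Conditions include 50 uM competing GDP, 5 and 30 min reads, and a later cAMP challenge for antagonist detection.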

[10] = target: Rap guanine nucleotide exchange factor 3 (Homo sapiens) (UniProt O95398); assay: Counterscreen qHTS for agonist of cAMP-regulated guanine nucleotide exchange factor 3 (EPAC1) (AID 1645889); settings: EPAC1 Rap1B-BODIPY-GDP exchange, fluorescence; series mostly up to 154 µM; note: % of control where 0% means no effect; nearly all actives have a fitted effect of over 40% in size
How it was run: as §1

[11] = target: Catechol O-methyltransferase (Homo sapiens) (UniProt P21964); assay: Confirmatory Screen for Target Class Profiling of Small Molecule Inhibitors of Methyltransferases (AID 1745852; calls by dose curve; note: potency is the fitted concentration of half-maximal effect; for activity change, negative = inhibition: % is set by controls: 0 for no effect and ±100 for the full control effect); settings: MTase-Glo luminescence, SAH detection, recombinant enzyme; measured here: COMT max response; stronger effect = lower value
Catechol O-methyltransferase (Homo sapiens), sequence (P21964 whole entry, looked up): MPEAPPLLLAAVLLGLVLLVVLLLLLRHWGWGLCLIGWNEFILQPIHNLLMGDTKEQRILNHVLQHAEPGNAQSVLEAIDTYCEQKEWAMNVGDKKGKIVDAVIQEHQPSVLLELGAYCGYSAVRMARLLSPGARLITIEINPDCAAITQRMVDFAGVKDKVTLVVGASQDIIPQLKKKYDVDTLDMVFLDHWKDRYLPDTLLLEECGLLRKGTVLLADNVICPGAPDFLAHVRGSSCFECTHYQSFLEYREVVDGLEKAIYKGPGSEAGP

[12] = target: Guanidinoacetate N-methyltransferase (Homo sapiens) (UniProt Q14353); assay: as above; settings: MTase-Glo luminescence, SAH detection, recombinant enzyme; activity change, negative = inhibition: at 57.3 µM (top of the series) unless noted
[13] = target: Cytochrome P450 2C9 (Homo sapiens) (UniProt P11712); assay: Cytochrome P450 family 2 subfamily C member 9 (CYP2C9) small molecule antagonists: luciferase biochemical (cell-free) qHTS assay (AID 1645842; active = well fitted curve in the direction sought with a large enough effect in the repeat runs; an effect the other way counts as inactive or inconclusive; note: potency is the fitted concentration of half-maximal effect; nearly all actives have a fitted effect of over 55% in size); settings: P450-Glo CYP2C9 enzyme assay, luciferin luminescence; series mostly up to 57.4 µM
Cytochrome P450 2C9 (Homo sapiens), sequence (P11712 whole entry, looked up): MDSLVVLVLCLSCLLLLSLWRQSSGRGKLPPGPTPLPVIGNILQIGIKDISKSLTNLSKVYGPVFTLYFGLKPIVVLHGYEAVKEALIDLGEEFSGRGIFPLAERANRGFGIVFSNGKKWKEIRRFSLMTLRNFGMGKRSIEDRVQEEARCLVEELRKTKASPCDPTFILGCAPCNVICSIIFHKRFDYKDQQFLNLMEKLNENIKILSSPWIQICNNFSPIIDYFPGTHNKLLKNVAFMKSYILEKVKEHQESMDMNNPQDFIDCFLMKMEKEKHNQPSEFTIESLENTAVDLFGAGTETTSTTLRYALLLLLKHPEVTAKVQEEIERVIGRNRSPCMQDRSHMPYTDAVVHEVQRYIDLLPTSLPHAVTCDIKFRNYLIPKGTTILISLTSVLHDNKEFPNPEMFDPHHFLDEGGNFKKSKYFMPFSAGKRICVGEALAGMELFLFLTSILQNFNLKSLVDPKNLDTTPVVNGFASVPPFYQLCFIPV
How it was run: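 P450-Glo CYP2C9 system: proluciferin substrate with enzyme in mix containing 0.4% BSA, 10 min at room temperature, then NADPH regeneration solution added and incubated 1 h at 37C. Detection reagent stopped reaction; luminescence read after 20 min as RLU.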

Papain (Carica papaya) = Papain (Carica papaya) (UniProt P00784); assay: Primary qHTS assay for inhibitors of the protease papain (AID 1645873); settings: papain Z-FR-AMC cleavage, AMC fluorescence; series mostly up to 49.8 µM;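 note: papain turnover of Z-FR-AMC read as the AMC fluorescence gain over 10 min; % is set by controls: 0 for no effect and ±100 for the full control effect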
Papain (Carica papaya), sequence (P00784 whole entry, looked up): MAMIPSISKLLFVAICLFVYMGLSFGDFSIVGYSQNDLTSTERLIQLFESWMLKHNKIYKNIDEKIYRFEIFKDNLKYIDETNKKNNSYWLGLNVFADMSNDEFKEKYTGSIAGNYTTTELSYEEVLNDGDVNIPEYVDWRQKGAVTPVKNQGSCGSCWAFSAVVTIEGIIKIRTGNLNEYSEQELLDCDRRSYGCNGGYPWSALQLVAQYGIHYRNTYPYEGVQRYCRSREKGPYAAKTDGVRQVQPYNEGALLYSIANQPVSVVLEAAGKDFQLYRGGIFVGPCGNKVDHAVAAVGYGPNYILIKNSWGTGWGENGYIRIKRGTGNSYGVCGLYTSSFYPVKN

## C[C@@H]1COC(Nc2ccc3ncnc(Nc4ccc(OCc5nccs5)c(Cl)c4)c3c2)=N1
[1]
  Potency: inactive
[2]
  Potency: 13.2 µM (active)

## COc1cc2c(Oc3ccc4[nH]c(C)cc4c3F)ncnc2cc1OCCCN1CCCC1
[1]
  Potency: inactive
[2]
  Potency: 4.59 µM (active) and 6.61 µM (active)

## Nc1nc(Nc2ccc(S(N)(=O)=O)cc2)nn1C(=O)c1c(F)cccc1F
[1]
  Potency: inactive
[3]
  Potency: inactive
[2]
  Potency: 1.63 µM (active) and 2.35 µM (active)
[4]
  Potency: 1.63 µM (active) and 1.86 µM (active)

## Cc1coc2c1C(=O)C(=O)c1c-2ccc2c1CCCC2(C)C
[1]
  Potency: inactive
[3]
  Potency: 23.9 µM (active)
[2]
  Potency: inactive
[5]
  Potency: 53.6 µM (active)
[6]
  outcome: inactive
[7]
  outcome: inactive
[8]
  Potency: 30.1 µM (active)
[9]
  outcome: inactive
[10]
  outcome: inactive
[11]
  activity: -26.5%
[12]
  Potency: 24.1 µM (active)

## Cc1cc(CN2CCN(c3c(Br)cnc4nc(-c5ccc(N6CCN(C)CC6)cc5)[nH]c34)CC2)no1
[1]
  Potency: inactive
[13]
  Potency: 9.52 µM (active)
[2]
  Potency: 205 nM (active) and 468 nM (active)

## CN1CCN(Cc2ccc(NC(=O)Nc3ccc(Oc4cc(NC(=O)C5CC5)ncn4)cc3)cc2C(F)(F)F)CC1
[1]
  Potency: inactive
[3]
  Potency: 8.49 µM (active)
[2]
  Potency: 91.6 nM (active) and 166 nM (active)
[4]
  Potency: 91.6 nM (active) and 186 nM (active)

## CCS(=O)(=O)c1cccc(-c2cc(C(=O)NC3CCN(C)CC3)c(C)c3[nH]c4ncc(C)cc4c23)c1
[1]
  Potency: inactive
[3]
  Potency: inactive
[2]
  Potency: 113 nM (active) and 166 nM (active)
[4]
  Potency: 35.8 nM (active) and 41.7 nM (active)
[11]
  activity: -16.8% and -13.7%
[12]
  Potency: 18.8 µM (active)
  activity change, negative = inhibition: -3.37%

## CNc1nccc(-c2cccnc2Oc2cc(C(=O)Nc3cccc(C(F)(F)F)c3)ccc2C)n1
[1]
  Potency: inactive
[13]
  Potency: 3.01 µM (active)
[2]
  Potency: 2.58 µM (active) and 3.72 µM (active)
[4]
  Potency: 4090 nM (active)

## O=c1c2ccccc2nc2n1CCc1c-2[nH]c2ccccc12
[1]
  Potency: inactive
Papain (Carica papaya)
  outcome: inactive
[2]
  Potency: inactive
[4]
  Potency: inactive

## CC1(C)CCC(c2ccc(Cl)cc2)=C(CN2CCN(c3ccc(C(=O)NS(=O)(=O)c4ccc(N[C@H](CCN5CCOCC5)CSc5ccccc5)c(S(=O)(=O)C(F)(F)F)c4)cc3)CC2)C1
[1]
  Potency: inactive
[2]
  Potency: 1.03 µM (active) and 1.18 µM (active)
[4]
  Potency: 365 nM (active) and 742 nM (active)

## CC(C)C[C@H](NC(=O)CNC(=O)c1cc(Cl)ccc1Cl)B(O)O
[1]
  Potency: inactive
[2]
  Potency: 0.148 µM (active)
[4]
  Potency: 93.4 nM (active)

## COc1cc2ncn(-c3cc(OCc4ccccc4C(F)(F)F)c(C(N)=O)s3)c2cc1OC
[1]
  Potency: inactive
[2]
  Potency: 562 nM (active) and 1.05 µM (active)

## COCCn1c2c([n+](Cc3cnccn3)c1C)C(=O)c1ccccc1C2=O
[1]
  Potency: inactive
[2]
  Potency: 0.0042 µM (active)
[4]
  Potency: 5.9 nM (active)

## CCCCCCCCCC(=O)N[C@@H](Cc1c[nH]c2ccccc12)C(=O)N[C@H](CC(N)=O)C(=O)N[C@@H](CC(=O)O)C(=O)N[C@@H]1C(=O)NCC(=O)N[C@@H](CCCN)C(=O)N[C@@H](CC(=O)O)C(=O)N[C@H](C)C(=O)N[C@@H](CC(=O)O)C(=O)NCC(=O)N[C@H](CO)C(=O)N[C@@H]([C@@H](C)CC(=O)O)C(=O)N[C@@H](CC(=O)c2ccccc2N)C(=O)O[C@@H]1C
[1]
  Potency: inactive
[2]
  Potency: inactive
[4]
  Potency: inactive

## CC(C)(C)OC(=O)Nc1ccc(-c2cc(C(=O)NCCCCCCC(=O)NO)no2)cc1
[1]
  Potency: inactive
[2]
  Potency: 1.48 µM (active)
[4]
  Potency: 1320 nM (active)

## CC1(O)CC(c2nc(-c3ccc4ccc(-c5ccccc5)nc4c3)c3c(N)nccn23)C1 (stereo unspecified)
[1]
  Potency: inactive
[2]
  Potency: 12.9 µM (active)
[4]
  Potency: 18300 nM (active)

## COc1cc2c(cc1-c1c(C)noc1C)ncc1[nH]c(=O)n([C@H](C)c3ccccn3)c12
[1]
  Potency: inactive
[2]
  Potency: 0.468 µM (active)
[4]
  Potency: 468 nM (active)

## COC(=O)Nc1ccc(-c2nc(N3CCOCC3)c3cnn(C4CCN(Cc5cccnc5)CC4)c3n2)cc1
[1]
  Potency: inactive
[2]
  Potency: 0.833 µM (active)
[4]
  Potency: 662 nM (active)

## Clc1ccc2ncc(-c3cccc(NC4CNC4)n3)n2c1
[1]
  Potency: inactive
[2]
  Potency: inactive
[4]
  Potency: inactive

## Nc1ccc(C(=O)c2cc3c(ccc4ccccc43)[nH]2)cc1
[1]
  Potency: inactive
[2]
  Potency: 2.41 µM (active)

## COc1cc2c(Nc3ccc(NC(=O)c4ccccc4)cc3)ncnc2cc1OCCCN1CCOCC1
[1]
  Potency: inactive
[2]
  Potency: 5.15 µM (active) and 4.68 µM (active)
[4]
  Potency: 5.15 µM (active) and 934 nM (active)

## COc1cc2c(Oc3ccc(NC(=O)C4(C(=O)Nc5ccc(F)cc5)CC4)cc3F)ccnc2cc1OCCCN1CCOCC1
[1]
  Potency: inactive
[2]
  Potency: 515 nM (active) and 1.32 µM (active)
[4]
  Potency: 365 nM (active) and 833 nM (active)

## CC(C)(C)c1cc(NC(=O)Nc2ccc(-c3cn4c(n3)sc3cc(OCCN5CCOCC5)ccc34)cc2)no1
[1]
  Potency: inactive
[2]
  Potency: inactive
[4]
  Potency: inactive
